Test results published in PubChem BioAssay.
Values joined by “and” are separate entries in the source; they are usually repeats but may differ in a detail not shown here. Equal entries are not always repeated. Active and inactive are the calls of the source. No stated cut-off is given here; in the data, active means inhibition above about 80%; inactive means the rest.

Assay: growth inhibition, single agents and combos, LFS_MB_1R, cell-based, cisplatin or BGB combos, synergistic combos for chromothripsis tumors (AID 1671452)
Conditions: LFS_MB_1R medulloblastoma cells, at 0.5 µM, stronger effect = higher value
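Further: cells exposed for 96 hours before readout.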

**Q.** With `O=C(O)P(=O)(O)O` as the compound, how does the inhibition read?
**A.** -51.1% (inactive)

**Q.** With `C[C@H]1COc2c(C3(N)CC3)c(F)cc3c(=O)c(C(=O)O)cn1c23` as the compound, how does the inhibition read?
**A.** -26.1% (inactive)

**Q.** With `Nc1nc2c(ncn2CCC(CO)CO)c(=O)[nH]1` as the compound, how does the inhibition read?
**A.** -19.7% (inactive) and -18.4% (inactive)

**Q.** Which inhibition does the source give for `CN(C)/N=N/c1nc[nH]c1C(N)=O` here?
**A.** -6.85% (inactive) and -29.4% (inactive)

**Q.** For `CC1CCc2cc(F)cc3c(=O)c(C(=O)O)cn1c23` (stereo not given), which inhibition is on record?
**A.** -3.56% (inactive) and 7.41% (inactive)

**Q.** Which inhibition does the source give for `CCN1CCN(c2cc3c(cc2F)c(=O)c(C(=O)O)cn3C2CC2)CC1` here?
**A.** -17.4% (inactive)

Same assay, conditions: LFS_MB_1R medulloblastoma cells, measured here: combination with BGB IC40, at 0.05 µM, stronger effect = higher value

**Q.** With `O=C(O)P(=O)(O)O` as the compound, how does the inhibition read?
**A.** -50.8%

**Q.** Which inhibition does the source give for `C[C@H]1COc2c(C3(N)CC3)c(F)cc3c(=O)c(C(=O)O)cn1c23` here?
**A.** -41.4%

**Q.** With `Nc1nc2c(ncn2CCC(CO)CO)c(=O)[nH]1` as the compound, how does the inhibition read?
**A.** -23.5% and -18.9%

**Q.** Which inhibition does the source give for `CN(C)/N=N/c1nc[nH]c1C(N)=O` here?
**A.** -7.35% and -52.3%

**Q.** For `CC1CCc2cc(F)cc3c(=O)c(C(=O)O)cn1c23` (stereo not given), which inhibition is on record?
**A.** -7.45% and -3.94%

**Q.** Which inhibition does the source give for `CCN1CCN(c2cc3c(cc2F)c(=O)c(C(=O)O)cn3C2CC2)CC1` here?
**A.** -29.3%

Same assay, conditions: LFS_MB_1R medulloblastoma cells, measured here: combination with cisplatin, at 0.5 µM, stronger effect = higher value

**Q.** For `O=C(O)P(=O)(O)O`, which inhibition is on record?
**A.** -81.2%

**Q.** With `C[C@H]1COc2c(C3(N)CC3)c(F)cc3c(=O)c(C(=O)O)cn1c23` as the compound, how does the inhibition read?
**A.** -26.2%

**Q.** Which inhibition does the source give for `Nc1nc2c(ncn2CCC(CO)CO)c(=O)[nH]1` here?
**A.** -56.8% and -22.6%

**Q.** For `CN(C)/N=N/c1nc[nH]c1C(N)=O`, which inhibition is on record?
**A.** 9.4% and -47.7%

**Q.** Which inhibition does the source give for `CC1CCc2cc(F)cc3c(=O)c(C(=O)O)cn1c23` (stereo not given) here?
**A.** 23.1% and 16.6%

**Q.** Which inhibition does the source give for `CCN1CCN(c2cc3c(cc2F)c(=O)c(C(=O)O)cn3C2CC2)CC1` here?
**A.** -5.5%

Same assay, conditions: LFS_MB_1R medulloblastoma cells, measured here: combination with cisplatin, at 5 µM, stronger effect = higher value

**Q.** With `O=C(O)P(=O)(O)O` as the compound, how does the inhibition read?
**A.** -40.9%

**Q.** For `C[C@H]1COc2c(C3(N)CC3)c(F)cc3c(=O)c(C(=O)O)cn1c23`, which inhibition is on record?
**A.** -29.7%

**Q.** With `Nc1nc2c(ncn2CCC(CO)CO)c(=O)[nH]1` as the compound, how does the inhibition read?
**A.** -7.78% and -27.3%

**Q.** With `CN(C)/N=N/c1nc[nH]c1C(N)=O` as the compound, how does the inhibition read?
**A.** 3.18% and -94.1%

**Q.** For `CC1CCc2cc(F)cc3c(=O)c(C(=O)O)cn1c23` (stereo not given), which inhibition is on record?
**A.** 7.04% and -25.3%

**Q.** Which inhibition does the source give for `CCN1CCN(c2cc3c(cc2F)c(=O)c(C(=O)O)cn3C2CC2)CC1` here?
**A.** -5.5%

Assay: growth inhibition, single agents and combos, HTB85, cell-based, BGB or cisplatin IC20 combos, synergistic combos for chromothripsis tumors (AID 1671453);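 further: 0% = vehicle DMSO and 100% = high DMSO killing control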
Conditions: HTB85 osteosarcoma cells, drug combinations, at 0.5 µM, stronger effect = higher value

**Q.** Which inhibition does the source give for `O=C(O)P(=O)(O)O` here?
**A.** -23.4% (inactive)

**Q.** Which inhibition does the source give for `C[C@H]1COc2c(C3(N)CC3)c(F)cc3c(=O)c(C(=O)O)cn1c23` here?
**A.** -9.68% (inactive)

**Q.** With `Nc1nc2c(ncn2CCC(CO)CO)c(=O)[nH]1` as the compound, how does the inhibition read?
**A.** -21.5% (inactive) and -5.99% (inactive)

**Q.** Which inhibition does the source give for `CN(C)/N=N/c1nc[nH]c1C(N)=O` here?
**A.** -1.95% (inactive) and -35.1% (inactive)

**Q.** Which inhibition does the source give for `CC1CCc2cc(F)cc3c(=O)c(C(=O)O)cn1c23` (stereo not given) here?
**A.** -21.3% (inactive) and 5.14% (inactive)

**Q.** For `CCN1CCN(c2cc3c(cc2F)c(=O)c(C(=O)O)cn3C2CC2)CC1`, which inhibition is on record?
**A.** 4.78% (inactive)
